Experimental data from PMC4552634, “A New Set of Chemical Starting Points with Plasmodium falciparum Transmission-Blocking Potential for Antimalarial Drug Discovery” (PLoS ONE, 2015).
Among all 13,000 compounds or so, about 3,200 (25%) showed an effect of 50% or more. The list shows a part of the results.

Test system: P. falciparum stage V gametocytes
Set-up: BacTiter-Glo ATP luminescence viability of purified stage V gametocytes in 384-well plates, per cent inhibition versus DMSO
Settings: 48 h, 5 µM; inhibitor

Structure (SMILES) | % Inhibition [%]
O=S(=O)(c1ccccc1)n1ccc2cc(Nc3ncnc4cc(C#C[C@H]5CCCN5)sc34)ccc21 [TCMDC-138913] | 83.41
COc1ccc(OCc2ccccn2)c(C2CCN(CCCCNC(=O)c3ccc(NC(=O)c4ccc(Cl)cc4)cc3)CC2)c1 [TCMDC-138311] | -15.54
CCNCc1ccc(-c2cccc(-c3nc4ccccc4[nH]3)c2)cc1 [TCMDC-132568] | 85.38
O=C(Nc1ccon1)c1cc(-c2cccnc2)nc2ccc(Br)cc12 [TCMDC-125217] | -5.67
CN(CCCCCNC(=O)/C=C/c1ccc(Cl)c(Cl)c1)CCCCc1c[nH]c2ccccc12 [TCMDC-139328] | -28.14
Cc1ccc2nc(C)n(C3CCN(C(=O)C4(c5ccccc5)CC4)CC3)c2c1 [TCMDC-124796] | 44.07
O=C(NCCCN1CCC(Cc2ccccc2)CC1)c1cc2c(Cl)nc3ccccc3c2s1 [TCMDC-125440] | -22.49
O=C(Nc1ccc(-c2cccc(-c3nc4ccccc4[nH]3)c2)cc1)Nc1ccc2c(c1)OCO2 [TCMDC-133168] | -6.536
Cc1cc(C)c2nc(N3CCC(C(=O)NCCCN4CCC(N5CCCCC5)CC4)CC3)sc2c1 [TCMDC-124448] | 62.4
COc1ccc(-c2ccc(NC(=O)c3cccc(Cl)c3)cc2)cc1CNC(C)C [TCMDC-132524] | 39.19
CCCN(CCCN(CCCN(CCC)C(C)C)c1cc(C)nc(Nc2ccc(Cl)cc2)n1)C(C)C [TCMDC-138003] | 44.69
COc1ccc2c(OC)c(CNCCCCCCNCc3ccc4cc(OC)ccc4c3OC)ccc2c1 [TCMDC-137953] | 105.9
CN(CCN)Cc1cccc(-c2cccc(-c3nc4ccc(C(F)(F)F)cc4[nH]3)c2)c1 [TCMDC-132818] | 68
N#CCCN1CCN(Cc2cccc(-c3ccc(-c4nc5ccccc5[nH]4)s3)c2)CC1.O=C(O)C(F)(F)F [TCMDC-133871] | -9.564
NC(=O)COc1c(C2CCN(CCN3CCC(CNC(=O)c4ccc(-c5ccc(C(F)(F)F)cc5)cc4)CC3)CC2)ccc2c1CCCC2 [TCMDC-134308] | 93.17
C=C[C@]1(C)C[C@@H](OC(=O)c2n[nH]c3ccccc3c2=O)[C@]2(C)[C@H](C)CC[C@]3(CCC(=O)[C@H]32)[C@@H](C)[C@@H]1O [TCMDC-141325] | 0.6377
Cc1nc(-c2ccc(-c3ccc(C(=O)Nc4ccc(-n5ccnc5)c(N5CCN(C)CC5)c4)cc3)c(C)c2)no1 [TCMDC-131988] | 33.17
O=C(O)C(F)(F)F.c1cc(-c2ccc(CNCCc3ccncc3)cc2)cc(-c2nc3ccccc3[nH]2)c1 [TCMDC-132553] | 67.12
Cc1cccc2[nH]c(-c3cccc(-c4cccc(NC(=O)CNC(=O)c5ccc(O)cc5)c4)c3)nc12 [TCMDC-136818] | -5.376
O=C(Nc1ccc(Cl)cc1)c1ccc(CN2CCCN(Cc3ccsc3)CC2)cc1 [TCMDC-136415] | 6.883
CC(=O)N[C@H](C(=O)Nc1ccc(-c2ccc(-c3nc4cc(C(F)(F)F)ccc4[nH]3)s2)cc1)C(C)C [TCMDC-136852] | -48.64
CC(C)(C)N1CCC(N(Cc2ccc(-c3ccc(C(F)(F)F)cc3)cc2)C(=O)Cn2c(CCc3cccc(F)c3F)nc(=O)c3cccnc32)CC1 [TCMDC-136050] | 107.4
CC(=O)N(C)C1CCN(Cc2cccc(-c3ccc(-c4nc5ccc(C(F)(F)F)cc5[nH]4)cc3)c2)C1 (centres unmarked) [TCMDC-133884] | -40.19
CCOc1cccc(C(=O)Nc2nonc2-c2ccc(OC)c(OC)c2)c1 [TCMDC-125179] | 47.83
COc1ccc2nccc([C@@H](O)CN3CCC(NC(=O)/C=C/c4cc([N+](=O)[O-])ccc4OC)CC3)c2c1 [TCMDC-141044] | -26.66

Structure (SMILES) | % Inhibition [%]
O=C(NCC1CCC(C(=O)NC2CCCc3ccccc32)CC1)c1ccc(O)c(-c2cccc([N+](=O)[O-])c2)c1 (centres unmarked) [TCMDC-140882] | 10.62
COc1cc2nc(NCCc3ccccc3)nc(NCc3ccc(C#N)cc3)c2cc1OC [TCMDC-135300] | 97.53
Cc1cc(OCCCN2CCC(NS(=O)(=O)c3ccc(Cl)c(Cl)c3)CC2)c2ccccc2n1 [TCMDC-136278] | -51.1
Oc1ccc(-c2ccccc2)cc1CN1CCCCCC1 [TCMDC-124203] | 12.06
CC(=O)Nc1ccc(CN(Cc2cccc(OC(C)(C)C)c2)Cc2ccc3c(c2)OCCO3)cc1 [TCMDC-136613] | 87.49
CCOc1ccc(C2CCN(CCN3CCC(NC(=O)c4ccc(-c5ccc(C(F)(F)F)cc5)cc4)CC3)CC2)c(OCC2CC2)c1 [TCMDC-138832] | -29.12
Cc1[nH]c(C)c(-c2ccc(Br)cc2)c(=O)c1Br [TCMDC-137537] | 28.95
O=C(Nc1cccc(-c2nc3ccccc3[nH]2)c1)c1cccc(NC(=O)c2ccco2)c1 [TCMDC-125185] | 18.17
O=C(Nc1cc(C(F)(F)F)cc(C(F)(F)F)c1)c1cc(Cl)ccc1O [TCMDC-125465] | 22.2
CCc1ccc(OCCCON2C(N)=NC(N)=NC2(C)C)cc1 [TCMDC-131321] | 2.956
CCC(CO)NCC(O)Cn1c2ccc(Br)cc2c2cc(Br)ccc21 (centres unmarked) [TCMDC-125710] | 27.72
c1cc(CNCCc2ccncc2)cc(-c2csc(-c3nc4ccccc4[nH]3)c2)c1 [TCMDC-132841] | -33.89
COc1cc2nc(N3CCC(CNC(=O)c4ccc(-c5ccccc5)cc4)CC3)nc(N)c2cc1OC [TCMDC-137787] | -6.004
Brc1ccc(Nc2nc3ccccc3nc2Nc2ccc(Br)cc2)cc1 [TCMDC-125776] | -38.43
O=C(Nc1ccc(S(=O)(=O)N2CCOCC2)cc1)c1cc(-c2cc(Cl)ccc2O)n[nH]1 [TCMDC-125204] | -22.77
COc1ccccc1NC(=O)Nc1cccc(-c2cccc(-c3nc4c(C)cccc4[nH]3)c2)c1 [TCMDC-133204] | -4.891
O=C(Nc1cc(F)cc(F)c1)N1CCOC(CCN2CCC(c3ccccc3)CC2)(c2ccc(Cl)c(Cl)c2)C1 (stereo not drawn) [TCMDC-135333] | 17.76
Cc1cccc2nc(-c3ccc(-c4cccc(CNC5CCN(C)CC5)c4)s3)[nH]c12.O=C(O)C(F)(F)F [TCMDC-132736] | 105.5
CN1CC(c2ccccc2)c2cc(O)c(CN3CCCCC3)cc2CC1Cc1ccccc1 (stereo not drawn) [TCMDC-131902] | -4.593
Cc1cccc(-c2ccc(NC(=O)Nc3ccc4nccc(N5CCN(C)CC5)c4c3)cc2C)n1 [TCMDC-139353] | 26.78
Nc1oc2c(CN3CCCCCC3)c(O)ccc2c(=O)c1-c1nc2ccccc2s1 [TCMDC-124554] | -27.76
C[C@H](Cc1ccc(C[C@@H](C)NCC(O)c2cc(Cl)c(N)c(Cl)c2)cc1)NCC(O)c1cc(Cl)c(N)c(Cl)c1 (some centres unmarked) [TCMDC-131548] | 39.43
COc1ccc(-c2ccc(NC(=O)c3cccc(C#N)c3)cc2)cc1CN1CCCN(C)CC1 [TCMDC-132531] | 38.42
O=C(/C=C/c1ccc(Cl)c(Cl)c1)NCCCCCN1CCCN(C(=S)Nc2ccc(Cl)c(Cl)c2)CC1 [TCMDC-135896] | -3.43
COc1ccc2nccc([C@@H](O)CN3CCC(NC(=O)/C=C/c4ccc(F)c5ccccc45)CC3)c2c1 [TCMDC-141105] | -9.775

Structure (SMILES) | % Inhibition [%]
Cc1cccc2nc(-c3ccc(-c4cccc(NC(=O)Nc5ccsc5)c4)s3)[nH]c12 [TCMDC-133208] | 8.037
N#Cc1ccc2c(c1)CCN(CCC1CCC(NC(=O)c3cc4ccc(Cl)cc4[nH]3)CC1)C2 (stereo not drawn) [TCMDC-139194] | -33.95
Cc1cccc2[nH]c(-c3ccc(-c4cccc(NC(=O)NCc5cccc(F)c5)c4)cc3)nc12 [TCMDC-133295] | 32.47
O=C(CCNc1ccnc(NCCc2ccc(F)cc2)n1)Nc1ccccc1 [TCMDC-134824] | 63.53
Clc1ccc(-c2[nH]c3ccccc3c2CN2CCC(N3CCCCC3)CC2)cc1 [TCMDC-141631] | 17.32
CCOC(=O)c1ccc(NC(=O)Nc2cccc(-c3ccc(-c4nc5ccc(C(F)(F)F)cc5[nH]4)cc3)c2)cc1 [TCMDC-133261] | -31.99
O=S(=O)(c1ccc(OC(F)(F)F)cc1)C1CC2CCC(C1)N2S(=O)(=O)c1ccc(Cl)c(C(F)(F)F)c1 (centres unmarked) [TCMDC-134267] | 71.42
Cc1cccc2nc(-c3cccc(-c4cccc(CNCCN5CCNCC5)c4)c3)[nH]c12 [TCMDC-132873] | 108
O=C(CCCCCNC(=O)c1ccc(O)c(-c2ccc(Cl)c(Cl)c2)c1)NCCc1ccc(Cl)c(Cl)c1 [TCMDC-140870] | 6.745
Oc1ccc(-c2nc3c4cc(I)ccc4c4ccc(I)cc4c3[nH]2)cc1 [TCMDC-124199] | -25
CCCCCCCCc1c(C)[nH]c(C)c(Br)c1=O [TCMDC-137437] | 29.73
CN1CCN(CCCN(Cc2ccc(-c3cccc(CNC4CCCC4)c3)cc2)C(=O)/C=C/c2ccccc2)CC1 [TCMDC-140547] | 114.1
O=C(/C=C/c1ccc(-c2ccccc2)cc1)NCCCCCN1CCC(c2c[nH]c3ccccc23)CC1 [TCMDC-139210] | 111.8
CC(=O)Nc1ccc(CN2CCC(NC(=O)c3ccc(-c4cccc(C(F)(F)F)c4)s3)CC2)cc1 [TCMDC-134332] | 3.235
N#Cc1ccc(NC(=O)c2ccc(C(=O)NCCCCN3CCC(c4ccc5c(c4OCCOC4CCCCO4)CCCC5)CC3)cc2)cc1 (centres unmarked) [TCMDC-138789] | 80.58
CC(C)CC(NC(=O)c1ccc(F)cc1)C(=O)N[C@H](/C=N/N1CCNC1=O)CC(C)C (some centres unmarked) [TCMDC-136214] | 16.28
COc1ccc(CN2CCCC(N3CC4(OC3=O)c3ccccc3-c3ccccc34)C2)c(O)c1 (centres unmarked) [TCMDC-136068] | 22.8
O=C(CC1NC(=O)c2ccccc21)Nc1ccc(-c2cccc(-c3nc4ccc(C(F)(F)F)cc4[nH]3)c2)cc1 (stereo not drawn) [TCMDC-137092] | -11.47
CN(C)S(=O)(=O)c1ccc(N2C(=O)C3C(C2=O)C2(c4ccccc4)C(=O)C3(c3ccccc3)C(c3ccccc3)=C2c2ccccc2)cc1 (stereo not drawn) [TCMDC-132095] | -66.42
COC(=O)C(c1ccc(NC(=O)[C@H](CC(C)C)NC(=O)OC(C)(C)C)cc1)c1ccc(NC(=O)[C@H](CC(C)C)NC(=O)OC(C)(C)C)cc1 [TCMDC-131874] | -21.29
O=C(CSc1nc2ccccc2c(=O)n1CC1CCCO1)Nc1cc(C(F)(F)F)ccc1Cl (stereo not drawn) [TCMDC-123732] | -97.98
Cc1cc(C)c(C)c(S(=O)(=O)N2CCCCC(c3ccc(F)c(F)c3)=N2)c1C [TCMDC-135419] | -64.55
COc1ccccc1CCNc1nccc(N[C@@H](Cc2ccccc2)C(=O)NCc2cccs2)n1 [TCMDC-134745] | 80.93
CC[C@H]1CN2CC[C@@H]1C[C@H]2[C@H](O)c1ccnc2ccc(OC)cc12 [TCMDC-142003] | 82.89
